Bioassay records (PubChem)
This is a sample that favours compounds with a hit; in the whole collection about 3.5% have one here.
MITF inh – MITF inhibitors, primary screen, biochemical, AlphaScreen, human | AlphaScreen MITF homodimerization, bead proximity signal | Microphthalmia-associated transcription factor (Homo sapiens), O75030 | hit rate 0.91% among 650,000 | AID 1259374, 2018 | inhibition, % at 2.6 µM; in the data active = inhibition above about 50%;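 also: 0% = vehicle wells with protein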
GPR151 ag – activators of human GPR151, primary screen, cell-based, PathHunter beta-arrestin, luminescence | PathHunter beta-arrestin GPR151 cells | activation, % at 11.2 µM | hit rate 1% among 650,000 | G-protein coupled receptor 151 (Homo sapiens), Q8TDV0; in the data active = activation above about 4.9%;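 also: 0% = median of compound wells and 100% = cells with positive control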
Target sequence (Q8TDV0 whole entry, looked up): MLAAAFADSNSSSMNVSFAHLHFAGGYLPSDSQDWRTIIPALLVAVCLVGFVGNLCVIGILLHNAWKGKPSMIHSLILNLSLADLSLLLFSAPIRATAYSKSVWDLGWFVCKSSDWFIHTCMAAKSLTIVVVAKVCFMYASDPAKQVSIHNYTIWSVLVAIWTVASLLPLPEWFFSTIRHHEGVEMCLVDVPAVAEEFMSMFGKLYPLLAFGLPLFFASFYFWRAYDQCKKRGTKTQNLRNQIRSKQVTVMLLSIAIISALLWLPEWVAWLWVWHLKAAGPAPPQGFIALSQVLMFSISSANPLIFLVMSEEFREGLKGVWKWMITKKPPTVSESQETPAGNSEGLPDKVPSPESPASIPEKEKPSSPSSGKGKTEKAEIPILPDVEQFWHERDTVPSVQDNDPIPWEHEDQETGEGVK
TEAD-YAP inh – TEAD-YAP interaction inhibition, primary screen, TEAD-YAP interaction inhibitor project, luminescence, HEK-TIYL cells. TEAD-Gal4/YAP UAS-luciferase luminescence. inhibition, % at 9.12 µM. hit rate 1.4% among 640,000. AID 1259422, 2018; in the data active = inhibition above about 32%;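 also: 0% = median of test compound wells and 100% = reference inhibitor wells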
FBW7 act – FBW7 E3 ligase activators, primary screen, biochemical, AlphaScreen, human. AID 1259310, 2017. normalized activity (activation), % at 26.1 µM. F-box/WD repeat-containing protein 7 (Homo sapiens), Q969H0. AlphaScreen FBW7–phospho-cyclin E peptide binding, activator screen. hit rate 0.13% among 650,000; in the data active = normalized activity above about 1.9%;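 also: purified mutant Fbw7 with reduced substrate affinity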
MITF confirm – MITF inhibitors, retest of hits, confirmation, biochemical, AlphaScreen, triplicate; hit rate 16% among 4,700; inhibition, % at 2.6 µM; AlphaScreen MITF homodimerization, biotin/His-MITF beads; AID 1259372, 2018; shares compounds with MITF inh;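 active = inhibition above a cutoff derived from the DMSO control wells, cut at about 28% in these data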;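 also: 0% = MITF dimer wells with DMSO only; inhibitors lower the bead chemiluminescence by keeping MITF from dimerizing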
AS interf DR – AlphaScreen optical interference compounds, dose response, counter-screen, biochemical, HTS. shares compounds with MITF inh. AlphaScreen optical interference counterscreen, cell-free. IC50, µM. hit rate 6% among 480. AID 1259373, 2018; call rule not given here
AS interf ctr – AlphaScreen optical interference compounds, counter-screen for MITF inhibitor project, biochemical, triplicate; shares compounds with MITF inh; LysRS AlphaScreen counterscreen, signal interference; inhibition, % at 2.6 µM; hit rate 7.6% among 4,700;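 active = inhibition above a cutoff derived from the DMSO control wells, cut at about 30% in these data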
GPR151 conf act – GPR151 activators, triplicate retest, confirmation, cell-based, PathHunter beta-arrestin, luminescence; shares compounds with GPR151 ag; GPR151 PathHunter beta-arrestin cells, 90 min; % of EA-reagent control over plate median; activation, % at 11.2 µM; 6,700 tested, under 10 active; AID 1508609, 2020;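 active = mean percent activation across replicates above the confirmation screen cutoff of 4.91%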
GPR119 ag – GPR119 activators in beta-arrestin cells, counter-screen for GPR151 activator project, cell-based, PathHunter beta-arrestin, luminescence, triplicate; 90 min; 0 = compound-well median, 100 = enzyme-acceptor control; activation, % at 11.2 µM; shares compounds with GPR151 ag; AID 1508611, 2020; hit rate 0.3% among 6,700;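 active = mean percent activation in the counterscreen above 29.09%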;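 also: counterscreen on off-target GPR119 to flag nonselective hits from the GPR151 activator screen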
* hit, by the source's call; . = no result shown; ! = not active in a repeat.

SMILES	MITF inh	GPR151 ag	TEAD-YAP inh	FBW7 act	GPR151 conf act	GPR119 ag	others
CCOC(=O)CN1C(=O)C2(C(C#N)=C(N)OC(C)=C2C(=O)OC)c2ccccc21 (stereo unspecified)	14	0	7	0	.	.
COC(=O)COc1ccc(C=C2C(=O)NC(=O)NC2=O)cc1	-10	5.2*	-6	0	0	1
C=CCN1C(=O)/C(=C\c2ccc(C)o2)C(=O)NC1=S	4	-1	-6	0	.	.
CNc1ccccc1C(=O)O	-11	-3	1	1	.	.
CC[n+]1c(/C=C/C=C2\N(C)c3ccccc3C2(C)C)n(-c2ccccc2)c2ccc(C)cc21	-8	11*	91*	0	3	39*
CCn1nc(-c2ccccc2)nc2c(=O)n(C)c(=O)nc1-2	5	-8	-32	-2	.	.
CN1CCN(CCC(=O)OC2CC3CCC(C2)N3C)CC1 (stereo unspecified)	9	1	4	0	.	.
Cc1ccc(-n2c(/C=C/c3c(F)cccc3Cl)nc3ccccc3c2=O)cc1	23	0	-1	0	.	.
CCOC(=O)C(O)(c1ccc(C2CC2C2CC2)o1)C(F)(F)F (stereo unspecified)	1	1	-3	0	.	.
C=CCN1C(=O)C2(C(C(=O)OC)=C(N)OC3=C2C(=O)CCC3)c2ccccc21 (stereo unspecified)	11	0	-1	0	.	.
CS(=O)(=O)c1ccc(N2CCNCC2)c(F)c1	-7	4.9*	-3	0	0	5
CC(=O)c1ccc(N2CCN(Cc3cccc(O)c3)CC2)cc1	31	0	-3	0	.	.
CN1CCN(Cc2ccc(Cl)cc2)CC1	39	-1	-1	0	.	.
COc1cccc(CCNCc2ccccc2[N+](=O)[O-])c1	41	0	-12	1	.	.
COc1cc(CN2CCN(C(C)C)CC2)cc(OC)c1O	71*	-2	-11	0	.	.	MITF confirm=14;AS interf ctr=14
CCCC[N+]12CCC(CC1)C(C(=O)c1cccs1)C2 (stereo unspecified)	24	5.8*	-8	0	1	-3
CN(C)CP(=O)(Nc1ccccc1)N(C)C (stereo unspecified)	2	2	7	0	.	.
CCOc1cc(CN2CCN(CC)CC2)ccc1O	57*	-1	11	0	.	.	MITF confirm=12;AS interf ctr=-1
COc1ccc2oc3c(c2c1)NC(=O)CN=C3c1ccccc1	13	6.9*	-11	0	1	-1
O=c1c2cc(Cl)cc(Cl)c2nc(CN2CCOCC2)n1-c1ccccc1F	7	17*	6	0	0	-3
CCCCC/C=C\C/C=C\C/C=C\C/C=C\CCCC(=O)NC(CO)CO	16	1	.	.	.	.
Brc1cccc(CN2CCN(Cc3ccc4c(c3)OCO4)CC2)c1	64*	1	3	0	.	.	MITF confirm=-3;AS interf ctr=7
CCOC(=O)c1c(C)n(CCCOC(C)C)c2ccc(O)cc12	-6	-1	-13	0	.	.
CCOC(=O)C1C2NC(=S)N(c3c(C)cccc3C)C1(C)Oc1c(Cl)cc(Cl)cc12 (stereo unspecified)	-1	2	-14	0	.	.
O=C1C=C2C=C[C@H]3C[C@]2(O1)[C@@H]1CCCCN13	23	9.6*!	-3	0	-1	-12
SMILES	MITF inh	GPR151 ag	TEAD-YAP inh	FBW7 act	GPR151 conf act	GPR119 ag	others
COc1cccc(CN2CCN(C)C(CCO)C2)c1OC (stereo unspecified)	-10	0	-9	0	.	.
O=c1[nH]c(=S)[nH]c(O)c1N=Nc1ccc2c(c1)OCCO2	-8	-9	-28	0	.	.
COc1ccc(Sc2ccc(C=C3C(=O)NC(=O)NC3=O)o2)cc1	9	0	9	0	.	.
CC(C)N1CCN(Cc2ccc([N+](=O)[O-])cc2)CC1	67*	0	-6	0	.	.	MITF confirm=5;AS interf ctr=6
CCC(C)N1CCN(Cc2cccc(F)c2)CC1 (stereo unspecified)	-1	0	4	0	.	.
O=c1c2ccccc2nc(/C=C/c2ccco2)n1-c1ccc(O)cc1	13	5.1*	11	0	2	10
CC1(C)C(c2ccccc2)=[N+]([O-])C(c2cccnc2)N1O (stereo unspecified)	0	6.2*	6	1	0	-7
Cc1ccc(C(=O)NC(CO)C(=O)O)cc1N(CCCl)CCCl (stereo unspecified)	-9	3	0	0	.	.
CC(C)CCN1CCN(Cc2ccccc2Cl)CC1CCO (stereo unspecified)	6	0	3	0	.	.
FC1CC2C(Br)C1NC2(C(F)(F)F)C(F)(F)F (stereo unspecified)	-1	0	-7	0	.	.
CN1C2CCC1CC(OC(=O)CNCc1cccs1)C2 (stereo unspecified)	52*	7.3*	0	0	0	5	MITF confirm=7;AS interf ctr=14
COc1ccc(CCNCc2cc(OC)c(OC)cc2OC)cc1	61*	-1	7	0	.	.	MITF confirm=-4;AS interf ctr=-3
O=c1c2cc([N+](=O)[O-])ccc2nc(CN2CCCCC2)n1-c1ccccc1F	-2	0	-9	0	.	.
COc1ccc(Cc2nccc3cc(OC)c(OC)cc23)cc1OC	6	5.8*!	4	0	2	13
O=C(Cc1ccsc1)N1CCCC(N2CCOCC2)C1 (stereo unspecified)	11	5.8*	-2	0	0	4
COc1cccc(N2CCN(Cc3ccccc3[N+](=O)[O-])CC2)c1	41	-1	6	0	.	.
O=C(c1ccc2c(c1)ncn2C1CCCCCC1)N1CCC2(CC1)OCCO2	-1	0	-11	0	.	.
C=CCN(CC#CCOc1ccccc1OC)CC=C	60*	11*	-11	0	0	-4	MITF confirm=7;AS interf ctr=12
